# CIT2-GFP yeast = modulators of CIT2-GFP expression in yeast, primary screen, S. cerevisiae, GFP fusion, multiplex flow cytometry, MLPCN library | GFP response vs DMSO, % at 10 µM | AID 2029, 2009 | 320,000 tested, 0.065% active | S. cerevisiae CIT2-GFP strain, 3 h; 100 means same as DMSO wells;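 active = GFP response relative to DMSO above a set limit, near the screen mean plus 3 SD, cut at about 150% in these data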;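 also: ratio of well median GFP fluorescence to mean of DMSO wells on the plate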
# MEP2 TOR yeast = modulators of MEP2-GFP levels in yeast, primary screen, S. cerevisiae, multiplex flow cytometry, MLPCN library. S. cerevisiae MEP2-GFP strain, 3 h; 100% = DMSO control level. GFP response vs DMSO, % at 10 µM. 330,000 tested, 0.51% active. AID 2016, 2009;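 active = GFP response versus DMSO above a set limit, roughly screen mean plus 3 SD, cut at about 180% in these data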;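 also: median GFP fluorescence of the barcode-gated MEP2-GFP cells per well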
# RPL19A TOR yeast = RPL19A-GFP expression modulators in yeast, primary screen, cell-based, S. cerevisiae, multiplex flow cytometry, MLPCN; S. cerevisiae RPL19A-GFP strain, 3 h; active compounds read low; percent response vs DMSO, % at 10 µM; 330,000 tested, 0.3% active;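 active = percent response vs DMSO below 50%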;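 also: median channel GFP fluorescence of the barcoded RPL19A-GFP strain; ratio of sample median GFP to plate DMSO average so 100% = DMSO; lower means less RPL19A-GFP as with rapamycin TOR inhibition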
# AGP1 TOR yeast = modulators of AGP1-GFP expression in yeast TOR pathway, primary screen, cell-based, multiplex flow cytometry, S. cerevisiae, MLPCN library. 3 h; GFP as percent of DMSO wells. GFP response vs DMSO, % at 10 µM. 320,000 tested, 0.02% active. AID 2066, 2009;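 active = GFP response relative to DMSO above a set limit, near screen average plus 3 SD, cut at about 150% in these data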;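 also: median GFP channel fluorescence of the gated AGP1 strain per well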
# LAP4-GFP MLPCN = modulators of LAP4-GFP expression in yeast, primary screen, S. cerevisiae, multiplex flow cytometry, MLPCN library | 3 h; median GFP as percent of DMSO wells | GFP response vs DMSO, % at 10 µM | 320,000 tested, 0.34% active | AID 2023, 2009;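 active = GFP response vs DMSO above a set limit, about the screen mean plus 3 SD, cut at about 150% in these data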
# LAP4-GFP pick2 = LAP4-GFP expression modulators in yeast, confirmation, cell-based, second cherry pick, flow cytometry; shares compounds with LAP4-GFP MLPCN; S. cerevisiae LAP4-GFP strain, 3 h; GFP response vs DMSO, % at 10 µM; 590 tested, 20% active; AID 2621, 2010;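 active = GFP signal as percent of the solvent control above about 150%, meaning raised reporter expression, limit read from the data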;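 also: ratio of well median GFP fluorescence to plate DMSO mean so 100% = DMSO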
# MEP2-GFP pick2 = modulators of MEP2-GFP levels in yeast, confirmation, S. cerevisiae, flow cytometry GFP, second cherry picks; shares compounds with LAP4-GFP MLPCN; S. cerevisiae MEP2-GFP strain, 3 h; GFP response vs DMSO, % at 10 µM; 590 tested, 10% active; AID 2622, 2010;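 active = GFP signal above 150% of the solvent control wells, that is a rise of more than half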;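 also: median channel GFP fluorescence of all gated yeast cells per well; ratio of median GFP to plate DMSO average so 100% = DMSO level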
# RPL19A-GFP pick2 = RPL19A-GFP modulators in TOR pathway yeast, confirmation, cell-based, S. cerevisiae, flow cytometry, second cherry pick; shares compounds with LAP4-GFP MLPCN; S. cerevisiae RPL19A-GFP strain, 3 h; active compounds read low; 100% means same as DMSO wells; GFP response vs DMSO, % at 10 µM; 590 tested, 3% active;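 active = under 65% GFP response relative to DMSO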;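 also: median GFP channel fluorescence per well over the all cells gate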
# CIT2-GFP pick2 = modulators of CIT2-GFP expression in yeast, confirmation, flow cytometry, second cherry pick, single plex; 590 tested, 8% active; GFP response vs DMSO, % at 10 µM; AID 2624, 2010; S. cerevisiae CIT2-GFP strain, 3 h; DMSO control wells read 100%; shares compounds with LAP4-GFP MLPCN;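 active = GFP response vs DMSO above about 150%, limit read from the data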;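 also: median green fluorescence per well over all gated yeast cells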
# AGP1 GFP CP2 = AGP1-GFP expression modulators, hit retest, confirmation, cell-based, flow cytometry, S. cerevisiae, cherry pick set 2. shares compounds with LAP4-GFP MLPCN. S. cerevisiae AGP1-GFP strain, 3 h. percent response vs DMSO, % at 10 µM. 590 tested, under 10 active;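 active = over 150 percent of DMSO response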;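 also: median GFP channel fluorescence over all cells without mother daughter split; sample median GFP divided by mean DMSO control so 100% equals DMSO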
# s288c autofluor = compound autofluorescence in yeast s288c, dose response, artefact control for yeast TOR pathway GFP screen, s288c strain | AID 2757, 2010 | 610 tested, under 10 active | S. cerevisiae s288c, 520 nm autofluorescence, flow cytometry, 3 h; active compounds read high; zero means same as solvent-only cells | shares compounds with LAP4-GFP MLPCN | fluorescence change (kMESF span) at 33 µM;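 active = fluorescence span over the dose series, or activity score, above about 33, limit read from the data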
# Yeast autofl DR = autofluorescence of compounds in yeast s288c, dose response, artefact control for yeast TOR pathway GFP screen, primary hits, KU SAR, s288c parental; shares compounds with LAP4-GFP MLPCN; S. cerevisiae s288c parental, compound autofluorescence, flow cytometry, 3 h; fluorescence change (span) at 33 µM; 110 tested, under 10 active; AID 488829, 2010;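 active = fluorescence change span, or the activity score built from it, above 25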
# TORC1 bypass gr = wild-type yeast growth inhibition sparing TORC1 bypass cells, mechanism study for yeast TOR pathway GFP screen, BY4741 wild type, TORC1 bypass strain. shares compounds with LAP4-GFP MLPCN. S. cerevisiae BY4741 spot growth rating, 48-72 h; active compounds read low. growth rating (0-3) at 30 µM. 120 tested, under 10 active;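 active = growth rating at most 1 for wild type yeast while the TORC1 bypass strain still grows fully, rated 3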
# Numbers without * were called inactive; nt = no result shown. In the library only some 0.92% were active in any assay of this set; here they are far more common.
SMILES,CIT2-GFP yeast,MEP2 TOR yeast,RPL19A TOR yeast,AGP1 TOR yeast,LAP4-GFP MLPCN,LAP4-GFP pick2,MEP2-GFP pick2,RPL19A-GFP pick2,CIT2-GFP pick2,AGP1 GFP CP2,s288c autofluor,others
Cc1ccc(C2CC(=O)Oc3cc(O)ccc32)cc1 (configuration not stated),70,97,75,90,180*,115,138,89,100,111,nt,
CNc1nc(N)c([N+](=O)[O-])c(Nc2ccc(OC)cc2)n1,nt,nt,nt,nt,nt,nt,nt,nt,nt,nt,nt,Yeast autofl DR=0.26;TORC1 bypass gr=3
COc1cccc(/C=C/C(=O)c2c(O)cc(C)oc2=O)c1O,68,82,90,86,243*,nt,nt,nt,nt,nt,0.1,
O=C(C1CCCO1)N1CCN(C(=S)Nc2cccc(F)c2)CC1 (configuration not stated),98,94,94,109,105,nt,nt,nt,nt,nt,nt,
C=CCNC(=O)c1ccc(Cn2c(=S)[nH]c3cc4c(cc3c2=O)OCO4)cc1,78,96,90,88,81,nt,nt,nt,nt,nt,nt,
O=S(=O)(c1ccc(=S)[nH]c1)N1CCCC1,120,114,104,106,96,nt,nt,nt,nt,nt,nt,
CC(C)(C)C1C/C(=C/c2ccccn2)C(=O)/C(=C/c2ccccn2)C1 (configuration not stated),84,97,99,80,162*,181*,98,104,106,96,0,
Cc1cc(C)c(S(=O)(=O)NC2CC3CCC2C3)c(C)c1 (configuration not stated),97,106,107,96,101,nt,nt,nt,nt,nt,nt,
O=C(CN1CC(c2ccccc2)CC1=O)N/N=C/c1cc(Br)ccc1O (configuration not stated),112,104,108,107,94,nt,nt,nt,nt,nt,nt,
CCN(CC)S(=O)(=O)c1ccc2c(c1)N(CC(=O)Nc1cccnc1Cl)C(=O)CO2,100,96,100,102,94,nt,nt,nt,nt,nt,nt,
C/C(=N\NC(=O)c1cc(Br)ccc1O)c1ccccn1,89,118,108,96,120,nt,nt,nt,nt,nt,nt,
CCc1ccc(/C=C/C(=O)c2cc(Br)ccc(=O)c2O)cc1,78,109,93,68,146,156*,122,78,146,77,8.2,
Clc1cnc(N/N=C/c2ccco2)c(Cl)c1,102,98,105,105,102,nt,nt,nt,nt,nt,nt,
COc1ccc(NC2=C(Cl)C(=O)N(c3ccccc3)C2=O)c(OC)c1,97,103,96,94,88,nt,nt,nt,nt,nt,nt,
Nc1nc(N)c2nc(-c3ccccc3)c(N)nc2n1,116,332*,61,44,115,97,98,98,93,99,nt,
CCN1/C(=C/c2ccc3cc(C)ccc3[n+]2CC)Sc2ccc3sccc3c21,366*,588*,90,124,300*,nt,nt,nt,nt,nt,8.8,
O=C1c2ccccc2C(=O)N1OS(=O)(=O)c1ccc(F)cc1,101,102,99,93,157*,nt,nt,nt,nt,nt,1.6,
O=C(c1ccccn1)c1conc1C(=O)c1ccc(Br)cc1,192*,281*,112,103,331*,nt,nt,nt,nt,nt,2.4,
Oc1c(C(Nc2nc3ccccc3s2)c2ccco2)ccc2cccnc12 (configuration not stated),83,103,91,86,203*,nt,nt,nt,nt,nt,0.3,
O=C(CC(=O)c1ccccc1)Nc1ccc(Cl)cc1,103,122,114,106,127,100,103,103,92,98,nt,
N/C(Cc1ccc(Cl)cc1)=N\OC(=O)c1cccc2ccccc12,125,118,91,74,196*,nt,nt,nt,nt,nt,1.7,Yeast autofl DR=0.89;TORC1 bypass gr=3
O=C(Oc1oc(-c2ccco2)nc1C=Nc1ccccc1)c1ccco1,71,90,98,79,203*,nt,nt,nt,nt,nt,0.3,
Cc1cccc(CN2C(=O)/C(=C\c3ccc(C(=O)NCCCN4CCN(C)CC4)cc3)Oc3ccccc32)c1,71,90,91,82,164*,135,105,89,102,92,nt,
Cc1ccc(S(=O)(=O)N2[C@@H](c3ccccc3F)C(C(=O)O)=CC[C@H]2c2cccs2)cc1,107,93,98,87,129,nt,nt,nt,nt,nt,nt,
O=c1oc2cc(O)c(Cl)cc2c2ccccc12,82,93,92,74,94,nt,nt,nt,nt,nt,nt,
O=C(O)c1ccc2c(=O)n3c(nc2c1)/C(=C/c1cccc(Cl)c1Cl)CCCC3,82,106,99,91,122,nt,nt,nt,nt,nt,nt,
COc1ccccc1NC(=O)NNC(=O)C(C)Oc1ccc2ccccc2c1 (configuration not stated),93,107,117,92,80,nt,nt,nt,nt,nt,nt,
CNc1nc(N)c([N+](=O)[O-])c(NC2CCCCC2)n1,125,130,117,89,82,nt,nt,nt,nt,nt,nt,Yeast autofl DR=0.21;TORC1 bypass gr=3

# Screening data deposited in PubChem by NMMLSC.
